Measurements as given in PubChem BioAssay (Tox21).
Values joined by “and” are separate entries in the source; they are usually repeats but may differ in a detail not shown here. Equal values may be shown once. Records with an inconclusive call do not appear. Active and inactive are the calls of the source. Unless noted, the call rests on the fitted dose curve; in most records, active means well fitted curve in the direction sought with a large enough effect in the repeat runs; inconclusive means weak or mixed curves; inactive means no such curve, though single readings can be large; an effect the other way counts as inactive or inconclusive.

Experiments:
[1] = qHTS assay to identify small molecule antagonists of the estrogen receptor alpha (ER-alpha) signaling pathway using the BG1 cell line in the presence of 0.1 nM 17-beta-estradiol - cell viability counter screen (AID 1259241); further: nearly all actives have a fitted effect of over 40% in size; further: potency means the concentration at half of the fitted maximal effect
Procedure, shortened: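 Following 5 days in phenol red-free medium with charcoal-stripped serum, VM7Luc4E2 cells received test compounds alongside 0.1 nM 17beta-estradiol (final) at 37C for 22 hr. Live cells were then quantified via protease-substrate fluorescence.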

[2] = qHTS assay to identify small molecule antagonists of the androgen receptor (AR) signaling pathway using the MDA cell line in the presence of 0.5 nM R1881 - cell viability counter screen (AID 1259242); further: nearly all actives have a fitted effect of over 45% in size; further: potency means the concentration at half of the fitted maximal effect
Procedure, shortened: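 Human breast carcinoma MDA-kb2 cells, cultured without CO2, receive compounds alongside 0.5 nM (final) R1881 agonist. After 16 hr at 37C, viability is taken as live-cell protease signal.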

[3] = biological target: Androgen receptor (Homo sapiens) (UniProt P10275); assay: qHTS assay to identify small molecule antagonists of the androgen receptor (AR) signaling pathway using the MDA cell line in the presence of 0.5 nM R1881 (AID 1259243); further: nearly all actives have a fitted effect of over 50% in size; further: potency means the concentration at half of the fitted maximal effect
Procedure, shortened: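 Cells: MDA-kb2 (MMTV-luc). Stimulus: 0.5 nM R1881. Time: 16 hr, 37C, no CO2. Detection: ONE-Glo luminescence after 30 min at RT.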

[4] = qHTS assay to identify small molecule HDAC inhibitors (AID 1259364); further: potency means the concentration at half of the fitted maximal effect;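 further: wild-type HCT-116 cells with endogenous class I/II HDAC activity; nearly all actives have a fitted effect of over 45% in size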
Procedure, shortened: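 After a 2 hr compound incubation (37C, 5% CO2), HCT-116 cells seeded at 1,500/well the day before received HDAC-Glo reagent; signal read as luminescence after 30 min at room temperature.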

[5] = qHTS assay to identify small molecule HDAC inhibitors - cell viability counter screen (AID 1259365); further: nearly all actives have a fitted effect of over 50% in size; further: potency means the concentration at half of the fitted maximal effect; on activity change, negative = cytotoxicity: series mostly up to about 92 µM
Procedure, shortened: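 HCT-116 wild-type, overnight attachment; 2hr drug exposure, 37C; CellTiter-Glo luminescent ATP readout after 30min RT.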

[6] = qHTS assay to identify small molecule agonists of the sonic hedgehog signaling (Shh) pathway - cell viability counter screen (AID 1259366); further: nearly all actives have a fitted effect of over 50% in size; further: potency means the concentration at half of the fitted maximal effect
Procedure, shortened: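 Compounds in DMSO were pin-transferred onto 3T3 Gli1-Luc cells that had settled 4hr; plates then stood 24hr at 37C and 5% CO2. One hour before the end, CellTiter-Fluor was added and fluorescence recorded.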

[7] = qHTS assay to identify small molecule antagonists of the sonic hedgehog signaling (Shh) pathway - cell viability counter screen (AID 1259367); further: nearly all actives have a fitted effect of over 55% in size; further: potency means the concentration at half of the fitted maximal effect
Procedure, shortened: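 CellTiter-Fluor signal in conditioned medium-stimulated 3T3 Gli1-Luc cells, 23 hr compound exposure, 37C.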

[8] = qHTS assay to identify small molecule agonists of the sonic hedgehog signaling (Shh) pathway (AID 1259368; calls by dose curve;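 further: NIH/3T3-derived 3T3Gli1-Luc cells carrying a stable Gli1-driven firefly luciferase reporter; series mostly up to about 92 µM; nearly all actives have a fitted effect of over 15% in size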)
Procedure, shortened: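 Stable NIH/3T3 Gli1-Luc reporter clone; 24 hr cpd exposure after a 4 hr settling period; luminescence endpoint.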

[9] = qHTS assay to identify small molecule antagonists of the sonic hedgehog signaling (Shh) pathway (AID 1259369; calls by dose curve; further: nearly all actives have a fitted effect of over 45% in size; further: potency means the concentration at half of the fitted maximal effect)
Procedure, shortened: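 Gli1 transcriptional reporter (firefly Luc) in NIH/3T3 background, conditioned-medium activated. 24hr exposure, luminescence endpoint.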

[10] = biological target: Estrogen receptor beta (Homo sapiens) (UniProt Q92731); assay: qHTS assay to identify small molecule agonists of the estrogen receptor beta (ER-beta) signaling pathway (AID 1259377; active means well fitted activation curve with a large enough effect in the signal ratio in the repeat runs, not every such curve was filed as active; the % refers to the signal ratio)
Procedure, shortened: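 qHTS in ER-beta-UAS-bla HEK293T cells: 6 hr settling, then 16 hr compound at 37C, then LiveBLAzer substrate 2 h at RT before fluorescence reading.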

[11] = biological target: Estrogen receptor beta (Homo sapiens) (UniProt Q92731); assay: qHTS assay to identify small molecule antagonists of the estrogen receptor beta (ER-beta) signaling pathway (AID 1259378; active means well fitted inhibition curve with a large enough effect in the signal ratio in the repeat runs, not every such curve was filed as active; the % refers to the signal ratio; further: potency means the concentration at half of the fitted maximal effect)
Procedure, shortened: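 Antagonist mode: compounds added to beta-lactamase reporter HEK293T ER-beta-UAS cells stimulated with E2 (1nM final), 16 hr at 37C. LiveBLAzer B/G FRET substrate, 2 hours room temperature, fluorescence read-out.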

[12] = qHTS assay to identify small molecule agonists of the androgen receptor (AR) signaling pathway in the presence of an antagonist - cell viability counter screen (AID 1259379); further: nearly all actives have a fitted effect of over 25% in size; further: potency means the concentration at half of the fitted maximal effect;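 on activity change, negative = cytotoxicity: MDA-kb2 human breast cancer cells carrying an MMTV luciferase reporter; series mostly up to about 92 µM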
Procedure, shortened: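 Counter screen for cell viability run in parallel with the AR agonist-mode luciferase assay. MDA-kb2 cells were co-treated with nilutamide (3.0uM final) and compounds, then incubated 16 hr at 37C, and CellTiter-Fluor fluorescence was measured.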

[13] = qHTS assay to identify small molecule agonists of the estrogen receptor beta (ER-beta) signaling pathway - cell viability counter screen (AID 1259380); further: nearly all actives have a fitted effect of over 30% in size; further: potency means the concentration at half of the fitted maximal effect
Procedure, shortened: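 In this qHTS counter screen, HEK293T cells carrying an ER-beta/UAS beta-lactamase reporter, grown in 2% charcoal-stripped FBS, received compound for 16 hr; ATP-based CellTiter-Glo luminescence was then read after 30 min at room temperature.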

[14] = biological target: Androgen receptor (Homo sapiens) (UniProt P10275); assay: qHTS assay to identify small molecule agonists of the androgen receptor (AR) signaling pathway in the presence of an antagonist (AID 1259381; calls by dose curve; further: nearly all actives have a fitted effect of over 15% in size)
Procedure, shortened: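 AR antagonist background: nilutamide 3.0uM final. Cell line: MDA-kb2, MMTV-driven luciferase, responsive to both AR and GR. Exposure 16hr, 37C, no CO2; ONE-Glo luminescence.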

[15] = qHTS assay to identify small molecule antagonists of the estrogen receptor beta (ER-beta) signaling pathway - cell viability counter screen (AID 1259382); further: nearly all actives have a fitted effect of over 55% in size; further: potency means the concentration at half of the fitted maximal effect;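 on activity change, negative = cytotoxicity: HEK293T cells carrying ER-beta-UAS-bla reporter stimulated with estradiol; series mostly up to about 92 µM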
Procedure, shortened: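 HEK293T ER-beta-UAS-bla, 2% charcoal-stripped FBS; compounds + 1nM E2 16 hr 37C; CellTiter-Glo luminescence, 30 min RT.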

[16] = biological target: Estrogen receptor (Homo sapiens) (UniProt P03372); assay: qHTS assay to identify small molecule agonists of the estrogen receptor alpha (ER-alpha) signaling pathway in the presence of an antagonist (AID 1259383; calls by dose curve; further: nearly all actives have a fitted effect of over 15% in size; further: potency means the concentration at half of the fitted maximal effect; on activation: top concentration of the series differs between compounds)
Procedure, shortened: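 ER-alpha agonism measured under antagonist challenge: 10.0nM ICI-182,780 (final) plus compound, 15 concentrations, 22hr, VM7Luc4E2 ERE-luciferase cells. Read by luminescence.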

[17] = qHTS assay to identify small molecule agonists or antagonists of the thyroid stimulating hormone receptor (TSHR) signaling pathway - wild type cell line counter screen (AID 1259384; calls by dose curve)
Procedure, shortened: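 Counter screen in untransfected Hek293: compounds (15-point titration, triplicate) plus phosphodiesterase inhibitor Ro20-1724 added after 18 h plating; 30 min RT. Intracellular cAMP via competitive d2/cryptate immunoassay, 1 h incubation.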

[18] = biological target: Thyrotropin receptor (Homo sapiens) (UniProt P16473); assay: qHTS assay to identify small molecule antagonists of the thyroid stimulating hormone receptor (TSHR) signaling pathway (AID 1259385; calls by dose curve; further: nearly all actives have a fitted effect of over 20% in size; further: potency means the concentration at half of the fitted maximal effect)
Procedure, shortened: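 Antagonist mode: compound-treated TSHR-expressing HEK293 cells were stimulated with 1.5 ng/mL TSH (final) in presence of Ro20-1724 for 30 min at RT. HTRF cAMP detection after 1 h; each compound tested at 15 concentrations, triplicate.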

[19] = biological target: Estrogen receptor (Homo sapiens) (UniProt P03372); assay: qHTS assay to identify small molecule antagonists of the estrogen receptor alpha (ER-alpha) signaling pathway using the BG1 cell line in the presence of 0.1 nM 17-beta-estradiol (AID 1259244); further: nearly all actives have a fitted effect of over 50% in size; further: potency means the concentration at half of the fitted maximal effect
Procedure, shortened: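 Seeding of stripped-serum-adapted VM7Luc4E2 cells, 24 h attachment, compound transfer, then 0.1 nM final 17beta-estradiol; after 22 h incubation, ONE-Glo reagent and luminescence reading.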

[20] = qHTS assay to identify small molecule phospholipidosis (PLD) inducers (AID 1259344; active means well fitted curve in the direction sought with a large enough effect; an effect the other way counts as inactive or inconclusive)
Procedure, shortened: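 Accumulated phospholipid, stained red by LipidTOX during 24 h compound treatment of HepG2 cells at 37 C, is quantified from images as pit number and intensity, normalised per cell using Hoechst-stained nuclei.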
On the % scale 0 is the no-effect control and ±100 the full control effect.

Estrogen receptor (Homo sapiens), sequence (P03372 whole entry, looked up): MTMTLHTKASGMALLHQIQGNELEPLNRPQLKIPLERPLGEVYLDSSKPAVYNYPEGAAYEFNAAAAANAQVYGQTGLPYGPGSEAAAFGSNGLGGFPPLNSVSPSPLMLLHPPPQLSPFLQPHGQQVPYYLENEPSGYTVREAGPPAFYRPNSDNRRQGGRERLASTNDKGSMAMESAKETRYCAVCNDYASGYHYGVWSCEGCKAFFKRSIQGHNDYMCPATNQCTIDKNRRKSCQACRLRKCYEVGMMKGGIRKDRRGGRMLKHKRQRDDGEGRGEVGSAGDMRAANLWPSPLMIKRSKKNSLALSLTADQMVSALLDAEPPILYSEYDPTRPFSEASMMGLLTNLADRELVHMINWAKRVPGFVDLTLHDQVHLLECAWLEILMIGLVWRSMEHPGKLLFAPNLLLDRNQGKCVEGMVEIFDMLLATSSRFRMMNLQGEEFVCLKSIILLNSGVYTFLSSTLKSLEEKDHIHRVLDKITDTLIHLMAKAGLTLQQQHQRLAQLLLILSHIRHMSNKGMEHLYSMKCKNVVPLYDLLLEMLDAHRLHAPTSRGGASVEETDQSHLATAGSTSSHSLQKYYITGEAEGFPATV
Androgen receptor (Homo sapiens), sequence (P10275 whole entry, looked up): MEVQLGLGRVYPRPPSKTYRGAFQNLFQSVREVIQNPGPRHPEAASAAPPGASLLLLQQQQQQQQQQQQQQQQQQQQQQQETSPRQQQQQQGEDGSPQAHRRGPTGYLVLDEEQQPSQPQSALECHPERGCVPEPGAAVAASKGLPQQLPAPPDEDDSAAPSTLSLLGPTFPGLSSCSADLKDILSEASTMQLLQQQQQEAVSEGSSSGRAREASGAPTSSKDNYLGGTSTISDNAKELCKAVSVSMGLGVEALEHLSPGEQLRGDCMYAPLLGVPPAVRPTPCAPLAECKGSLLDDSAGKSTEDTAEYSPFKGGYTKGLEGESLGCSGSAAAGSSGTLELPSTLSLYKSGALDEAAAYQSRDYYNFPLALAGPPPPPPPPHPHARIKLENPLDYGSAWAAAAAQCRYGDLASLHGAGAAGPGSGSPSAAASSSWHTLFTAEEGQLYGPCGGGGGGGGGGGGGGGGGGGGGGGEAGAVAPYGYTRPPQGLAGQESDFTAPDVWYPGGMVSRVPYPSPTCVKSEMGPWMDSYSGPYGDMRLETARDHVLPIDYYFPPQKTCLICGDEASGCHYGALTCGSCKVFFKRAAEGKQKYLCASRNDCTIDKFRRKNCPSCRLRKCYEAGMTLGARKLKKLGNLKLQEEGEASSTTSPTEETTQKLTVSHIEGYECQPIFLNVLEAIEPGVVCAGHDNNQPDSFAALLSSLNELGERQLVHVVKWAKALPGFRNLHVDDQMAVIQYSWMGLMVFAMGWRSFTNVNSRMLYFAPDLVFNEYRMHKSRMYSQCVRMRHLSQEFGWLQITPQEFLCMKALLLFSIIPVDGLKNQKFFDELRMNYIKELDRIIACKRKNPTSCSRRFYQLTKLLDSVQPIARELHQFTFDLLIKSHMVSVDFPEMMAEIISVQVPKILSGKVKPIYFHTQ
Thyrotropin receptor (Homo sapiens), sequence (P16473 whole entry, looked up): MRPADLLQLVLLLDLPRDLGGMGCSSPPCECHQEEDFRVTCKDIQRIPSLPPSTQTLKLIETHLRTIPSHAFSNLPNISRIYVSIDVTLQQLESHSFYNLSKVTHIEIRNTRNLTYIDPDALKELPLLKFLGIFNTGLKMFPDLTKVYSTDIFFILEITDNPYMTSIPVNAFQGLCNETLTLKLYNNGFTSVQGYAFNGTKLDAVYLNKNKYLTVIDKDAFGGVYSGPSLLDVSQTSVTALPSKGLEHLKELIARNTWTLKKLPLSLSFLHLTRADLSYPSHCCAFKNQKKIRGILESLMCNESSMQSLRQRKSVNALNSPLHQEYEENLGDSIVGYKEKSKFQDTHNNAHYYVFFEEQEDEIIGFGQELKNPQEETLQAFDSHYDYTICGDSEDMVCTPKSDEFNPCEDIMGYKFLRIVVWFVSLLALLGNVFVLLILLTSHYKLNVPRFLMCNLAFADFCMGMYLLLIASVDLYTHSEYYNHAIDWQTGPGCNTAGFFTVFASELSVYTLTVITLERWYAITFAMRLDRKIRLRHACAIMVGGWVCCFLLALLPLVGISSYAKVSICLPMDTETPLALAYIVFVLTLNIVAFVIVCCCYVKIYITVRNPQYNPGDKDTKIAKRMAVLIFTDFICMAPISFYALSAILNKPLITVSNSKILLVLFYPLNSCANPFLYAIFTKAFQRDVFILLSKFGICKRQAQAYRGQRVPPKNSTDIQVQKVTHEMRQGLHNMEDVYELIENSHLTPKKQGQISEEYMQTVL
Estrogen receptor beta (Homo sapiens), sequence (Q92731 whole entry, looked up): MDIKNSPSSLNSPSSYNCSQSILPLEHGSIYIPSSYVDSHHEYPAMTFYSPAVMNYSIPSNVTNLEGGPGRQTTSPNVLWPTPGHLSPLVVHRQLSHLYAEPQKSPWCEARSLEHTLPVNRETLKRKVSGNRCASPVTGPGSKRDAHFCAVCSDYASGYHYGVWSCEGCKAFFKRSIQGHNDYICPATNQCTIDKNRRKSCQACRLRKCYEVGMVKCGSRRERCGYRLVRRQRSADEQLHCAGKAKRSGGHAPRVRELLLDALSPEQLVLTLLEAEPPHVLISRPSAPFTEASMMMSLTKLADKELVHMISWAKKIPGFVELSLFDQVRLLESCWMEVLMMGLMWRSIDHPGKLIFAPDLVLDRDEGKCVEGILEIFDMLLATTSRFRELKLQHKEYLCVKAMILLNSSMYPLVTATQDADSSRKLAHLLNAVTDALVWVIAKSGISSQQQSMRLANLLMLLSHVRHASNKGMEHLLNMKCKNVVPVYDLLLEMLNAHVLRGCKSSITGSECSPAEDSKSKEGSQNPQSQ

CCCCCOc1ccccc1/C(=C\SC)n1ccnc1
active: Potency [3] 21.1 µM | Potency [11] 10.6 µM | Potency [13] 23.7 µM | Potency [15] 29.8 µM
inactive: Potency [1] | Potency [2] | Potency [4] | Potency [5] | Potency [6] | Potency [7] | Potency [8] | Potency [9] | Potency [10] | Potency [12] | Potency [14] | Potency [16] | outcome [17] | Potency [18]

O=S1(=O)CC(Cl)(Cl)C(Cl)(Cl)C1
inactive: Potency [4] | Potency [8] | Potency [10] | Potency [14] | Potency [16] | outcome [17]
active: Potency [1] 21.7 µM | Potency [2] 21.7 µM | Potency [3] 5.45 µM | Potency [19] 21.7 µM | Potency [5] 48.6 µM | Potency [6] 1.37 µM | Potency [7] 2.17 µM | Potency [9] 0.344 µM | Potency [11] 4.86 µM | Potency [12] 21.7 µM | Potency [13] 9.69 µM | Potency [15] 9.69 µM | Potency [18] 48.6 µM

Cc1onc(-c2c(Cl)cccc2Cl)c1C(=O)N[C@@H]1C(=O)N2[C@@H]1SC(C)(C)[C@@H]2C(=O)O
inactive: Potency [1] | Potency [2] | Potency [3] | Potency [20] | Potency [4] | Potency [5] | Potency [7] | Potency [8] | Potency [9] | Potency [12] | Potency [13] | Potency [14] | Potency [15] | outcome [17] | Potency [18]

CCCCCCOC(=O)c1ccc(O)cc1
inactive: Potency [1] | Potency [2] | Potency [3] | Potency [19] | Potency [5] | Potency [10] | Potency [12] | Potency [14] | Potency [15] | outcome [17] | Potency [18]
active: Potency [4] 24.4 µM and 27.3 µM | Potency [13] 48.6 µM | Potency [16] 27.3 µM

CN(C)CCCOC1(Cc2ccccc2)CCCCCC1
inactive: Potency [1] | Potency [2] | Potency [3] | Potency [19] | Potency [4] | Potency [5] | Potency [6] | Potency [7] | Potency [8] | Potency [10] | Potency [11] | Potency [12] | Potency [14] | Potency [15] | Potency [16] | outcome [17]

[O-][n+]1ccccc1SSc1cccc[n+]1[O-]
active: Potency [1] 0.411 µM | Potency [2] 0.326 µM | Potency [3] 0.291 µM | Potency [19] 0.13 µM | Potency [4] 1.83 µM | Potency [6] 0.13 µM | Potency [7] 0.291 µM | Potency [9] 0.164 µM | Potency [13] 0.092 µM | Potency [15] 0.13 µM
inactive: Potency [20] | activity change, negative = cytotoxicity [5] 12.3% [at 19 µM] | activity change [8] -7.63% [at 18.9 µM, hits give high values] | activation [14] -7.58% [at 19 µM] | activation [16] 3.22% [at 19 µM] | cAMP activity change [17] 5.78% [at 18.9 µM]
